Shown are actives, neighbours in structure and some others; about 19% of the full set was active somewhere.
DT40 TDP1 CPT: qHTS for Inhibitors of human tyrosyl-DNA phosphodiesterase 1 (TDP1): qHTS in cells in presence of CPT; 420,000 compounds, 12% hits; chicken DT40 Tdp1-/-;hTDP1 cells + 20 nM CPT, ATP luminescence, 48 h; Potency, µM (top dose mostly 46.2 µM), for inactives: at the highest dose activity change, negative = growth inhibition, most hits filed as inhibitors; further: potency means the concentration at half of the fitted maximal effect; on the % scale 0 is the no-effect control and ±100 the full control effect; nearly all actives have a fitted effect of over 55% in size
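Chicken DT40 Tdp1-/- cells complemented with human TDP1, 400 cells/well, exposed to compounds plus 20 nM camptothecin for at least 48 h at 37 C; viability read as ATP content by CellTiter-Glo luminescence.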
TDP1 cell noCPT: qHTS for Inhibitors of human tyrosyl-DNA phosphodiesterase 1 (TDP1): qHTS in cells in absence of CPT | DT40 Tdp1-/- hTDP1 cells, no CPT, ATP luminescence, 48 h | Potency, µM (highest dose often 46.2 µM), inactives show at the top dose activity change, negative = growth inhibition, most hits filed as inhibitors | 420,000 compounds, 15% hits; further: potency means the concentration at half of the fitted maximal effect; on the % scale 0 is the no-effect control and ±100 the full control effect; nearly all actives have a fitted effect of over 55% in size
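Growth of hTDP1-complemented DT40 Tdp1-knockout cells is measured by ATP luminescence after at least 48 hr compound exposure at 37 °C, with DMSO substituting for the 20 nM CPT used in the parallel screen.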
TGFb SMAD3 inh: qHTS for Inhibitors of TGF-b. HepG2 CAGA-GFP TGF-b/SMAD3 reporter, GFP fluorescence, 18 h; TGF-beta stimulated, 500 pg/mL final. Potency, µM (series often up to 46.1 µM), for inactives: top-dose activity, negative = inhibition, most hits filed as inhibitors. 410,000 compounds, 1.2% hits. AID 588855, 2011; further: potency means the concentration at half of the fitted maximal effect; on the % scale 0 is the no-effect control and ±100 the full control effect; nearly all actives have a fitted effect of over 65% in size
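Read-out: total well GFP (ex488/em500-530) summed from mean per-cell fluorescence. Cells: HEPG2 CAGA-GFP, 1% FBS DMEM, 18 h at 37 degrees C with 500 pg/mL final TGF-beta. Unstimulated wells served as the full-inhibition control; stimulated DMSO wells = 0%.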
HepG2 tox: qHTS for Inhibitors of TGF-b: Cytotox Counterscreen; HepG2 CAGA-GFP viability, ATP luminescence, 18 h; Potency, µM (top dose mostly 46.1 µM), for the others: top-dose activity change, negative = cytotoxicity, most hits filed as cytotoxic; 410,000 compounds, 0.76% hits; AID 588856, 2011; further: potency means the concentration at half of the fitted maximal effect
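HepG2 CAGA-GFP cells (1000/well, DMEM with 1% FBS) received compound, then TGF-beta at 500 pg/mL final, and were incubated 18 hours at 37 degrees C. Viability was read by CellTiter-Glo luminescence. Media-only wells were set as complete cell-killing and DMSO as no toxicity.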
IL1B secr inh: qHTS for Inhibitors of Inflammasome Signaling: IL-1-beta AlphaLISA Primary Screen; activity change, % at 57.5 µM; THP-1 LPS/ATP IL-1B secretion, AlphaLISA, 16 h; hits give low values; 360,000 compounds, 4.7% hits; AID 743279, 2014; in the data active means activity change below about -50%; inconclusive means mostly about -30% to -49%; further: on the % scale 0 is the no-effect control and ±100 the full control effect
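THP-1 cells pretreated 1 hr with compounds (up to 57.5 uM final), then stimulated with LPS (250 ng/mL final) plus ATP (1.25 mM final); secreted IL-1B measured by AlphaLISA after 16 hr, decreased signal indicating inhibition.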
S-ASM inh: Inhibitors of Secretory Acid Sphingomyelinase (S-ASM): qHTS; placental ASM, HMU-PC fluorogenic substrate, 60 min; 340,000 compounds, 0.006% hits; Potency, µM (top dose mostly 57.5 µM), for the others: top-dose activity change, negative = inhibition, most hits filed as inhibitors; Sphingomyelin phosphodiesterase (Homo sapiens), P17405; further: potency means the concentration at half of the fitted maximal effect
Target sequence (P17405 47-631 limits assumed): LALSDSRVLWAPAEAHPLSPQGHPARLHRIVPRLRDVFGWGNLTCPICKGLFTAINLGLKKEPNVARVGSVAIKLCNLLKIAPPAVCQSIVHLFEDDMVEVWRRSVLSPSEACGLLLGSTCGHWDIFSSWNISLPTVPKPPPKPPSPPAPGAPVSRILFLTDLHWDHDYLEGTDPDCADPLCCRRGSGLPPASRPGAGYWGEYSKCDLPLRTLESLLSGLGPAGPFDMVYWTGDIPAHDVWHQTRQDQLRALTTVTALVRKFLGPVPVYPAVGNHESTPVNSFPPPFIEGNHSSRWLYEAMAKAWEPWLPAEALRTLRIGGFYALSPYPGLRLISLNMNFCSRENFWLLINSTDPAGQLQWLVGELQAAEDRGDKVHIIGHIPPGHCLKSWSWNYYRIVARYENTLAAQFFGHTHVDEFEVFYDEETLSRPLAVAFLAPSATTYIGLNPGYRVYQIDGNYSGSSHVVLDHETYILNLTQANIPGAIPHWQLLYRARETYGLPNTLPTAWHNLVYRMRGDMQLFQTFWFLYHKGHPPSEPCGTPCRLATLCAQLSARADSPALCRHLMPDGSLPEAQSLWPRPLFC
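Human placenta-derived ASM enzyme was preincubated with compound for 10 minutes at room temperature, then given fluorogenic substrate HMU-PC0 (9 uM final) for 60 minutes at 37 °C; a pH 10 stop preceded fluorescence reading at Ex 386/Em 447 nm.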
* hit, by the source's call; ? = inconclusive; / = no result given; [ ] = remark or other dose. Unless noted, the call rests on the fitted dose curve; in most records, active means well fitted curve in the direction sought with a large enough effect; inconclusive means small, poorly fitted or top-dose-only effect, or another doubt; inactive means no such curve, though single readings can be large; an effect the other way counts as inactive or inconclusive.

SMILES	DT40 TDP1 CPT	TDP1 cell noCPT	TGFb SMAD3 inh	HepG2 tox	IL1B secr inh	S-ASM inh
Cc1ccccc1OCC(O)Cn1c(Br)nc2c1c(=O)[nH]c(=O)n2C (configuration not stated)	13µM*	?	-5%	-13%	43	0%
Cc1ncc([N+](=O)[O-])n1CC(=O)Nc1ccc(Br)cc1	-18%	-4%	-6%	-4%	0	-2%
Cc1ccccc1S(=O)(=O)Cc1ccc(C(=O)NCCN(C)Cc2ccccc2)o1	-28%	-6%	-2%	-39%	7	-2%
COc1cccc(-c2nnc(SC(C(=O)c3c[nH]c4ccccc34)c3ccccc3)n2C)c1 (configuration not stated)	23µM*	?	?	-13%	-27	-11%
COc1ccc(C(=O)N(O)c2ccccc2)cc1	26%[9.04 µM]	-6%[9.04 µM]	/	/	/	/
COC(=O)[C@]1(Cc2ccccc2)N[C@H](CN(C)C(=O)c2ccc(C(C)(C)C)cc2)[C@@H]2C(=O)N(Cc3ccccc3)C(=O)[C@@H]21	15µM*	21µM*	2%	3%	-6	-3%
CC1CCCCN1C(=O)Cn1cnc2cc([N+](=O)[O-])ccc2c1=O (configuration not stated)	15µM*	18µM*	-3%	2%	66	17%
Cc1onc(-c2ccccc2Cl)c1C(=O)NCc1ccccc1F	14%	11%	-7%	8%	3	-1%
Cc1ccc2ccc(C(Nc3ccccn3)c3ccccc3)c(O)c2n1 (configuration not stated)	23µM*	18µM*	?	-21%	63	-2%
COc1ccccc1C(=O)NCC(=O)NC(C)c1ccc(-n2ccnc2)cc1 (configuration not stated)	-4%	-13%	-11%	9%	-14	0%
Cc1cc(C)n2nc(-c3ccco3)nc2n1	4%	4%	-2%	-31%	8	8%
COCCn1c(SCc2csc(-c3ccccc3)n2)nc2ccccc21	16µM*	18µM*	-13%	-44%	?	-5%
CCN1CCN(C(=O)C(=O)c2c(C)[nH]c3ccccc23)CC1	-2%	17%	2%	3%	30	0%
c1ccc2sc(SCSc3nc4ccccc4s3)nc2c1	?	?	-11%	-42%	22	0%
Cc1c(C(=O)N(Cc2nnc(-c3ccccc3Cl)o2)C2CC2)oc2ccccc12	16µM*	?	-1%	-16%	21	-3%
Cc1nn(Cc2c(F)c(F)c(F)c(F)c2F)c(C)c1NC(=O)c1ccc(COc2ccccc2Cl)cc1	?	1.5µM*	?	-7%	6	-5%
CN(CC(=O)Nc1ccc(Cl)c(Cl)c1)C(=O)C1CCCC1	-11%	-29%	-18%	-5%	-25	-1%
COc1cc(/C=N/NC(=O)c2cccc(S(=O)(=O)N3CCOCC3)c2)cc(OC)c1O	-24%	-10%	5%	-8%	8	0%
COc1ccccc1-c1c(-c2ccc(O)cc2O)n[nH]c1C(F)(F)F	5.8µM*	2.3µM*	?	-25%	36	-10%
CCOc1cc(CNC2CCCC2)c(Cl)cc1OCC(=O)Nc1ccccc1	18µM*	18µM*	?	-53%	-26	-1%
COc1ccc(NC(=O)Cn2c(=O)oc3cc(S(=O)(=O)NC4CCCC4)ccc32)cc1OC	?	21µM*	0%	-12%	/	/
COc1ccc(/C=C/C(=O)c2ccc(O)cc2)cc1	-3%	?	-2%	-24%	-80*	-4%
